Values joined by “and” are separate entries in the source; they are usually repeats but may differ in a detail not shown here. Equal entries are not always repeated. Out of some 1,500 compounds screened, about 100 (6.7%) were called active. About 7% were inconclusive and are not listed. Only a selection was taken, and actives are over-represented in it overall. Values without a mark were called inactive. Calls come from the whole dose curve; as a rule, active = well fitted inhibition curve with a large enough effect; inconclusive = small, poorly fitted or top-dose-only effect, or effect the other way; inactive = flat fitted curve, though single readings scatter.
Biological target: Runt-related transcription factor 1 (Homo sapiens) + Core-binding factor subunit beta (Homo sapiens) (UniProt Q01196+Q13951)
Test: qHTS Assay for Compounds Blocking the Interaction Between CBF-beta and RUNX1 for the Treatment of Acute Myeloid Leukemia: Hit Validation; note: nearly all actives have a fitted effect of over 60% in size
Settings: AlphaScreen CBFb-His/RUNX1-biotin binding; series mostly up to 59.8 µM; activity, negative = inhibition: at the top concentration
Procedure, shortened: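 AlphaScreen proximity assay: His-tagged CBF-beta and biotinylated RUNX1 (30 nM each) preincubated 20 min, then compound 15 min, then nickel and streptavidin beads 90 min, all at room temperature; signal read at […]em 440 nm.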
% is set by controls: 0 for no effect and ±100 for the full control effect; potency is the fitted concentration of half-maximal effect.

Sequence of Runt-related transcription factor 1 (Homo sapiens) + Core-binding factor subunit beta (Homo sapiens) (Q01196 whole entry, looked up): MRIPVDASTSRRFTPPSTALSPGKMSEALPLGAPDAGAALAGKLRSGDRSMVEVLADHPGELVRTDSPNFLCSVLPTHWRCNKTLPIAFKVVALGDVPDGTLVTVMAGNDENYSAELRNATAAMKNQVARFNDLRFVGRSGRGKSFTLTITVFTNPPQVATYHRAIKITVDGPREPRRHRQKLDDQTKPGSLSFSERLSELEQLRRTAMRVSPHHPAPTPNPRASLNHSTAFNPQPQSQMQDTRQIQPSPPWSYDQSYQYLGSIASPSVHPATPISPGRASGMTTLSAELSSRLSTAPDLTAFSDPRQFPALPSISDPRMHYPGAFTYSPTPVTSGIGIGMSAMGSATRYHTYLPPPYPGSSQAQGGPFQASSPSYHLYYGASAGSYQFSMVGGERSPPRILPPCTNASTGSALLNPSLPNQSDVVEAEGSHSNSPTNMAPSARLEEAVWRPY
Sequence of Runt-related transcription factor 1 (Homo sapiens) + Core-binding factor subunit beta (Homo sapiens) (Q13951 whole entry, looked up): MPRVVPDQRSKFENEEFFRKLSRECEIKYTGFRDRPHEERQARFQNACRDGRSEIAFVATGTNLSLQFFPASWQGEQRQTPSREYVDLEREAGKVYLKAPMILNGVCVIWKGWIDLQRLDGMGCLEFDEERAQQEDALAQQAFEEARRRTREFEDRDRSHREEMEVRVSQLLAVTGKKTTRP

| Structure (SMILES) | activity, negative = inhibition [%] | Potency |
| --- | --- | --- |
| Oc1cccc(O)c1O | – | 3.97 µM (active) |
| O=C(Nc1ccccc1)NC1CCCCNC1=O (stereo unspecified) | 1.23 | – |
| Cc1ccc(NC(=S)Nc2ccccn2)cc1C | -4.63 | – |
| Cn1nc(-c2ccccc2)cc1NC(=O)CCCC(=O)O | -2.32 | – |
| CC(C)(NC(=O)c1cc(Cl)c2ccccc2c1O)C(=O)O | -1.91 | – |
| Cc1cc(C)n2cnnc2n1 | -3.07 | – |
| CC(=O)Nc1ccc(OCCOc2ccc([N+](=O)[O-])cc2)cc1 | 0.185 | – |
| CC(=O)c1cc(C#N)c(SCc2ccccn2)nc1C | -7.25 | – |
| COC(=O)CC1C(=O)NCCN1C(=S)Nc1ccc(F)cc1 (stereo unspecified) | 0.286 | – |
| CCCc1nc2sc3ccccc3c(=O)c2c(=O)n1Cc1ccc(OC)cc1 | 4.52 | – |
| N#CC(C#N)=Cc1ccc(OC(=O)c2ccccn2)cc1 | – | 6.12 µM (active) |
| CCCCn1cc([N+](=O)[O-])nc1C | -5.88 | – |
| CCOC(=O)/C(C#N)=C/Nc1ccsc1C(C)=O | 0.205 | – |
| O=C(O)C1(c2ccccc2)CCN(S(=O)(=O)c2ccc(Cl)s2)CC1 | -0.0237 | – |
| Cc1ccccc1Nc1ncc(C#N)c(N)n1 | -0.858 | – |
| COc1ccccc1NC(=O)OCC#CCOC(=O)Nc1ccccc1OC | 9.79 | – |
| CCOC(=O)NC1=NCC(C)S1 (stereo unspecified) | -9.33 | – |
| COc1ccc(CCN(C)CCC(=O)Nc2cccc(C)c2)cc1OC | -4.23 | – |
| O=c1c(O)cccc2cc(O)c(O)c(O)c12 | – | 447 nM (active) and 631 nM (active) |
| O=C(NC(=S)Nc1ccccc1N1CCCC1)c1ccco1 | -2.74 | – |
| Cc1cc([N+](=O)[O-])nn1Cc1ccc(C(=O)N/N=C/c2ccc(N(C)C)cc2)cc1 | -10.8 | – |
| CC1=NNC(=O)C1Cc1ccc(F)cc1 (stereo unspecified) | -5.63 | – |
| CCOC(=O)/C(C#N)=C/c1ccc(OC(=O)c2ccccn2)cc1 | – | 3.86 µM (active) |
| N#C/C(=C\c1ccc(OC(=O)c2ccccn2)cc1)C(N)=O | – | 4.34 µM (active) |
| COc1ccc(N/C=C2\C(=O)c3c(sc(C)c3C)N(C)S2(=O)=O)cc1 | 1.6 | – |
| CCOC(=O)C1=C(C)NC(C)=C(C(=O)OCC)C1 | 0.11 | – |

| Structure (SMILES) | activity, negative = inhibition [%] | Potency |
| --- | --- | --- |
| O=C(OCC1OC(OC(=O)c2cc(O)c(O)c(OC(=O)c3cc(O)c(O)c(O)c3)c2)[C@@H](OC(=O)c2cc(O)c(O)c(OC(=O)c3cc(O)c(O)c(O)c3)c2)C(OC(=O)c2cc(O)c(O)c(OC(=O)c3cc(O)c(O)c(O)c3)c2)C1OC(=O)c1cc(O)c(O)c(OC(=O)c2cc(O)c(O)c(O)c2)c1)c1cc(O)c(O)c(OC(=O)c2cc(O)c(O)c(O)c2)c1 (stereo partly specified) | – | 0.398 µM (active) |
| COC(=O)/C=C(\C)N=Nc1c(O)[nH]c2ccccc12 | -4.81 | – |
| COc1ccc(/C(C#N)=C/c2ccccn2)cc1 | 9.94 | – |
| Cc1oc(S(=O)(=O)N2CCCC2)cc1C(=O)Nc1ccc(F)cc1 | -4.36 | – |
| Cc1cc(C)cc(NC(=O)NCC(O)COc2ccc([N+](=O)[O-])cc2)c1 (stereo unspecified) | 3.3 | – |
| CCn1c(NC(=O)c2ccccc2F)c(-c2cccs2)c(=O)c2ccccc21 | -8 | – |
| Cc1cc(O)c(C=O)c2c1C(=O)Oc1c(COC(=O)/C=C/C(=O)O)c(O)c(C(=O)O)c(C)c1O2 | – | 11.2 µM (active) |
| Cc1cc(OCC(=O)c2cccc(C(F)(F)F)c2)n2cnnc2n1 | 1.34 | – |
| CCOc1ccccc1/C=C(/C#N)C(N)=O | 2.38 | – |
| CCCN(CCC)C(=O)CC(c1ccccc1)c1ccco1 (stereo unspecified) | 12.8 | – |
| Oc1ccc2ccccc2c1C=Nc1ccccc1 | -2.72 | – |
| O=C(CSc1n[nH]c(=O)[nH]c1=O)N1CCCCCC1 | -1.59 | – |
| O=c1[nH]nc(N/N=C/c2ccc(Cl)cc2Cl)c(=O)[nH]1 | -5.54 | – |
| CCOC(=O)c1c2c([nH]c(=S)c1C#N)CCCC2 | -3.85 | – |
| COc1ccc2[nH]c(=O)c(CN(C(=O)c3cccnc3)c3ccc(C)cc3C)cc2c1 | -3.33 | – |
| Cc1ccc(Cl)cc1NC(=S)N(CCN(C)C)C(C)c1ccccn1 (stereo unspecified) | – | 5.46 µM (active) |
| CCc1ccccc1NC(=S)N(CCN(C)C)C(C)c1ccccn1 (stereo unspecified) | – | 6.12 µM (active) |
| CC(C)CC(=O)NC(=S)Nc1ccccc1N1CCCC1 | -17.3 | – |
| COc1ccc2c(C)cc(C)nc2n1 | 6.91 | – |
| O=C(CN1CCCc2ccccc21)N1CCc2ccccc21 | 7.88 | – |
| S=c1[nH]c2cc3ccccc3cc2[nH]1 | 10.7 | – |
| Cn1cnc(S(=O)(=O)Nc2ccc(OC(F)F)cc2)c1 | 1.32 | – |
| Nc1ncccc1OCc1ccc(Cl)c(Cl)c1 | -2.93 | – |
| Cc1ccc(N2CC(c3nc4ccccc4n3C)CC2=O)cc1 (stereo unspecified) | 0.961 | – |
| CC1(C)C(CC2OCC(CN3CCCCC3)O2)[C@H]2CC[C@@H]1C2 (stereo partly specified) | -2.34 | – |
| CCOC(=O)N1CCC(NS(=O)(=O)c2ccccc2)CC1 | -16.1 | – |

| Structure (SMILES) | activity, negative = inhibition [%] | Potency |
| --- | --- | --- |
| Nc1ccc2nc3c(=O)[nH]c(=S)[nH]c3nc2c1 | – | 2.51 µM (active) |
| CCOC(=O)Cc1csc(NC(=O)Nc2cccc(OC)c2)n1 | 6.65 | – |
| Cc1cc2nc(-c3ccccc3)cc(=O)n2[nH]1 | -8.72 | – |
| CCCOc1ccc(CSC(=N)N)cc1C(=O)OC | -9.01 | – |
| NC[C@@H](O)c1ccc(O)c(O)c1 | – | 2.82 µM (active) |
| O=C(c1ccc(Cn2cc(Cl)c([N+](=O)[O-])n2)cc1)N1CCN(Cc2ccccc2)CC1 | -5.87 | – |
| COc1cccc(NC(=O)C(=O)NCCc2ccc(F)cc2)c1 | 5.31 | – |
| Nc1ccc(C(=O)C(=O)c2ccc(N)cc2)cc1 | 4.27 | – |
| CCOC(=O)/C(C#N)=C/Nc1ccccc1OC(F)(F)F | -2.36 | – |
| Oc1ccccc1/C=N/Nc1ncc(Br)cn1 | – | 3.55 µM (active) |
| Cc1ccc2nc(-c3ccc(N)cc3)sc2c1 | 0.903 | – |
| O=C(O)COCC(=O)N1CCN(C2c3ccccc3-c3ccccc32)CC1 | -2.67 | – |
| S=c1[nH]ccn1-c1ccccc1Cl | -10.1 | – |
| c1ccc(-c2ccccn2)nc1 | – | 7.94 µM (active) |
| COC(=O)c1ccc(OC)c(OC)c1Cl | -1.98 | – |
| CC(C)NC(=O)Nc1cccc(Cl)c1 | 1.29 | – |
| COc1ccccc1C1CCN(C(=O)c2ccco2)CC1 | -1.76 | – |
| COc1cc(O)c2c(c1)oc(=O)c1c3cc(O)c(O)cc3oc21 | – | 3.16 µM (active) |
| C=CCn1c(SCc2ccccc2Cl)nnc1-c1sc2nc(C)cc(C)c2c1N | 10.9 | – |
| CCC(=O)Nc1cccc(C(=O)OC)c1 | -8.54 | – |
| O=[N+]([O-])c1ccc(O)c(/C=N/NC2=NS(=O)(=O)c3ccccc32)c1 | – | 2.82 µM (active) |
| Cc1ccc(Cn2nc(C)cc2C(=O)Nc2ccc(Cl)cc2)cc1 | -3.08 | – |
| CCc1cccc(NC(=O)CCCCCC2NC(=O)NC2C)c1 (stereo unspecified) | – | 0.447 µM (active) |
| Cc1ccc(/C=N/N2CCN(c3ccccn3)CC2)o1 | -6.58 | – |

From PubChem BioAssay AID504374 (National Center for Advancing Translational Sciences (NCATS), 2011)
